# A selection: hits, their analogues and other compounds. The true share with any hit is near 14%.
# HCMV antiviral: qHTS Assay for inhibitors of the human cytomegalovirus (HCMV). HFF cells, HCMV-luciferase reporter, 72 h; hits give low values. activity change, negative = inhibition, % at 57.5 µM. actives 4.5% (n = 410,000). AID 1259415, 2018; in the data active = activity change below about -60%; inconclusive = no clear call, values can overlap the other calls; inactive = above about -39%
#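 Human foreskin fibroblasts infected with luciferase-reporter HCMV at MOI 1 PFU/cell, compounds at two doses. Luciferase measured 72 h post infection; normalized to buffer-only basal and Salinomycin (10uM) controls.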
# Sm TGR inh: qHTS Assay for the Inhibitors of Schistosoma Mansoni Peroxiredoxins; Schistosoma mansoni thioredoxin glutathione reductase (TGR), Q962Y6; purified TGR, DTNB reduction, TNB absorbance 405 nm; Potency, µM (top dose mostly 114 µM), inactives show at the highest dose activity change, negative = inhibition, most hits filed as inhibitors; actives 3% (n = 360,000); note: potency is the fitted concentration of half-maximal effect; nearly all actives have a fitted effect of over 60% in size
#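 First, TGR (20 nM dispensed) and NADPH were mixed with compound. Second, a 15 min room-temperature incubation followed. Third, further NADPH and then DTNB were added to start the reaction. Finally, TNB absorbance was monitored kinetically.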
# Pf growth 48h: Primary qHTS for delayed death inhibitors of the malarial parasite plastid, 48 hour incubation. Potency, µM (highest dose often 28.7 µM), inactives show top-dose activity change, negative = inhibition, most hits filed as inhibitors. AID 504832, 2011. P. falciparum luciferase growth in erythrocytes, 48 h. actives 5.9% (n = 310,000); note: potency is the fitted concentration of half-maximal effect
#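 Luciferase-expressing P. falciparum in infected erythrocytes (2% hematocrit, 0.1% parasitemia final) in RPMI 1640/0.5% Albumax were exposed to compound for 48 hours at 37 C, 5% CO2; growth read as luminescence.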
# FBPA Giardia inh: qHTS Assay for Inhibitors of Fructose-1,6-bisphosphate Aldolase from Giardia Lamblia; A8B2U2; purified Giardia FBPA; Potency, µM (series often up to 59.6 µM), without a hit: at the top dose activity, negative = inhibition, most hits filed as inhibitors; actives 0.71% (n = 290,000); AID 2451, 2010; note: potency is the fitted concentration of half-maximal effect; nearly all actives have a fitted effect of over 55% in size
# Target sequence (A8B2U2 whole entry, looked up): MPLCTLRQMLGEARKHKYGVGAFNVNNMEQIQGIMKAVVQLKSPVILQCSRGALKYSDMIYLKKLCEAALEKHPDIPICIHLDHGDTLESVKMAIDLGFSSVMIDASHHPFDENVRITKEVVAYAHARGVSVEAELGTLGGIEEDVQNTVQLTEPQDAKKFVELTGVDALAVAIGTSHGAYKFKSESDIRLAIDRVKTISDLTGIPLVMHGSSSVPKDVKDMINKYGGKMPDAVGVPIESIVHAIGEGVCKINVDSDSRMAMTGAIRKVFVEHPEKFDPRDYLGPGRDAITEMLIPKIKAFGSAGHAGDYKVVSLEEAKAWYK
#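 Giardia FBPA (40 nM reagent) was preincubated 10 min at RT with compound (up to 57.5 uM final), then substrate plus GAPDH/TPI/NAD/arsenate coupling system with diaphorase/resazurin was added; resorufin fluorescence (525/598 nm) was read after 20 min.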
# Pf growth 96h: Primary qHTS for delayed death inhibitors of the malarial parasite plastid, 96 hour incubation | P. falciparum luciferase reporter growth, 96 h | Potency, µM (highest dose often 28.7 µM), inactives show top-dose activity change, negative = inhibition, hits mostly inhibitors | actives 6.9% (n = 320,000) | AID 504834, 2011; note: potency is the fitted concentration of half-maximal effect
#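 Delayed-death screen, second-generation endpoint: infected erythrocytes, 2% hematocrit, 0.05% parasitemia final; 96 hours at 37 C, 5% CO2; luciferase detection reagent; luminescence decrease equals reduced growth.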
# Numbers without * were called inactive; u = inconclusive; x = not tested or not shown; [ ] = another dose, or the depositor's remark. Unless noted, calls come from the whole dose curve; as a rule, active = well fitted curve in the direction sought with a large enough effect; inconclusive = small, poorly fitted or top-dose-only effect, or another doubt; inactive = no such curve, though single readings can be large; an effect the other way counts as inactive or inconclusive. % is set by controls: 0 for no effect and ±100 for the full control effect.
SMILES,HCMV antiviral,Sm TGR inh,Pf growth 48h,FBPA Giardia inh,Pf growth 96h
CN(CCc1cn[nH]c1)C(=O)CC1C(=O)NCCN1Cc1ccccc1C(F)(F)F (centres undefined),u,35µM*,33%,-29%,u
COc1cc(C(C(=O)NC2CCCC2)N(CCO)C(=O)Cn2nnc(-c3ccc(C)o3)n2)ccc1O (centres undefined),-24,45µM*,5%,4%,-10%
Cc1cc(C(=O)OCC(=O)NC2CCCCC2C)c2ccccc2n1 (centres undefined),2,x,x,x,x
CCOc1ccc(CN2CCN(Cc3[nH]c4ccccc4c3C)CC2CCO)cc1 (centres undefined),95,-15%[57.1 µM],u,0%,10µM*
Cc1ccccc1-c1cncnc1Nc1ccccc1,x,x,x,8%,x
CCOC(=O)c1cc2c(c(-c3ccccc3)n1)[C@@H](CCO)N(S(=O)(=O)C(C)(C)C)C2,17,x,x,x,x
Oc1ccc(Br)cc1/C=N/N1CCN(Cc2ccccc2)CC1,17,36%,19%,0%,39%
CCn1c(CSc2ncccn2)nnc1SCC(=O)N1CCc2ccccc21,76,-28%,u,-8%,4.7µM*
OCCN1CCN(CCCN2c3ccccc3Sc3ccc(Cl)cc32)CC1,-8,-9%,12µM*,-2%,6.6µM*
COc1cccc2cc(C(=O)C3=C(O)C(=O)N(CCN4CCOCC4)C3c3cccc(Cl)c3)oc12 (centres undefined),x,-12%,-9%,x,88%
O=C(Nc1ccccc1C(=O)Nc1nccs1)c1ccccc1,-29,x,x,x,x
CCCCNC(=O)CSc1nc2ccc(Nc3nc(N4CCOCC4)nc(N4CCOCC4)n3)cc2s1,u,3%,u,6%,8.3µM*
Cc1ccccc1CSCCNC(=S)Nc1ccccc1,-83*,13%,u,-3%,1%[5.75 µM]
CCOc1ccccc1-c1cc(C(=O)Nc2ccc(C(=O)O)cc2)c2ccccc2n1,115,13%,u,1%,10µM*
Cn1c(=O)c(C(=O)COC(=O)c2cc(C(F)(F)F)nc3ccccc23)c(N)n(Cc2ccccc2)c1=O,53,-20%,12µM*,6%,u
CCOC(=O)/C(=C/c1ccccc1)NC(=O)c1ccco1,-24,14%,20%,2%,u
COc1cccc(NC(=O)c2cnc(NS(=O)(=O)c3ccccc3)nc2)c1,-5,x,x,x,x
Cc1cc(N)n2nc(C(F)(F)F)nc2n1,-92*,-10%,-30%[5.75 µM],7%,-13%
COc1cc(NS(=O)(=O)c2cc3c(cc2C)n(C)c(=O)c(=O)n3C)cc(OC)c1,18,-7%,x,x,x
O=C1N[C@H](Cc2ccccc2)C(=O)N1Cc1cccc2ccccc12,x,x,x,1%,x
COc1ccc(NC(=O)c2cc(C3CCCCN3C(=O)c3cccs3)on2)c(C)c1 (centres undefined),-35,x,x,x,x
CCCCNC(=O)c1ccc(SCC(=O)N(CC)CC)c([N+](=O)[O-])c1,0,7%,9%,9%,1µM*
Cc1ccccc1-n1nc(C(=O)c2cccs2)cc(-c2nc3ccccc3[nH]2)c1=N,2,u,3.7µM*,u,u
COc1cccc2cc(C(=O)C3=C(O)C(=O)N(c4cc(C)on4)C3c3cccs3)oc12 (centres undefined),-70*,28µM*,5%,u,0%
O=C(N/N=C/c1ccc2c(c1)OCO2)c1cc(-c2ccccc2Cl)nc2ccccc12,17,5%,u,8%,10µM*
SMILES,HCMV antiviral,Sm TGR inh,Pf growth 48h,FBPA Giardia inh,Pf growth 96h
CCN(CC)S(=O)(=O)c1ccc(NC(=O)COC(=O)c2ccc(-n3nc(C)cc3C)cc2)cc1,-5,6%,-12%,19%,x
CC(C)CCNC(=O)C(c1ccc(O)cc1)N(C(=O)C1COc2ccccc2O1)c1cccc(O)c1 (centres undefined),-63*,u,12µM*,-19%,u
C[C@]12CCC(=O)C=C1CC[C@@H]1C2[C@@H](O)C[C@@]2(C)[C@H]1CC[C@]2(O)C(=O)CO (some centres undefined),x,x,x,4%,x
COc1ccc(CN2C(=O)CCC2(C)c2nc3ccccc3[nH]2)cc1 (centres undefined),15,x,x,x,x
CC1CCCN(C(=O)Cn2c(=O)oc3cc(S(=O)(=O)N4CCCCC4)ccc32)C1 (centres undefined),u,-8%,1.3µM*,-1%,u
CC1(Cc2ccc(OC(F)(F)F)cc2)C(=O)Nc2ccc(S(=O)(=O)NC3CCCCC3)cc21 (centres undefined),-99*,x,x,x,x
Cc1occc1C(=O)NC1CCCN(Cc2ccc(Cl)cc2)C1 (centres undefined),-35,-35%,-7%,-4%,29%
C/C=C/c1cnc2c(c1)C(=O)N([C@H](C)CO)C[C@@H](C)[C@@H](CN(C)C(=O)NC1CCCC1)O2,12,x,x,x,x
Cc1cccc(CN2CCN(C3CN(CCc4ccccc4)S(=O)(=O)C3)CC2)c1 (centres undefined),-63*,x,x,x,x
CCCCN(CC)c1nc(-c2ccncc2)nc2ccccc12,-95*,-11%,2.9µM*,u,x
CCn1ccnc1CN(C)C(=O)CC1C(=O)NCCN1Cc1c(F)cccc1Cl (centres undefined),-9,u,48%,-13%,10µM*
Cc1nc(SCC(=O)NC2CCCC2)c2c(C)c(C)sc2n1,0,-1%,u,5%,-11%
CC1(C(=O)Nc2ccc(Cl)c(C(F)(F)F)c2)Cc2c(-c3ccc4c(c3)OCO4)ccnc2O1 (centres undefined),-19,x,x,x,x
Cn1nc(C(C)(C)C)cc1C(=O)N1CCCC(c2cc(C(=O)NCc3ccccc3)no2)C1 (centres undefined),-39,x,x,x,x
COc1cccc(Nc2ncc3nc(-c4cccs4)c(=O)n(C[C@H]4CCCO4)c3n2)c1,x,x,x,-12%,x
O=C(c1nc2ccccn2c1CNCC1OCCc2ccccc21)N1CCOCC1 (centres undefined),-20,10%,12%,0%,12µM*
COc1ccc(C[C@H]2CN3C(=NC[C@@H]3Cc3ccc(O)cc3)N2CCNC(=O)c2ccc(C)c(Br)c2)cc1,52,-2%,3.7µM*,-6%,1.2µM*
O=C(NC1CC1)c1cc2c(s1)-c1ccccc1OC2,u,0%,x,-19%,13µM*
COc1cc(C2C(C(=O)c3cc4ccccc4o3)=C(O)C(=O)N2CCN2CCOCC2)ccc1OCCC(C)C (centres undefined),69,-19%,-7%,-5%,u
CC(C)Cn1c(=O)c(CCC(=O)Nc2ccc(N3CCOCC3)cc2)nc2cc(Cl)ccc21,-4,-18%,u,-11%,20%
Cc1ccc(C(C)(C)C)c(OCCCn2ccnc2)c1,3,-16%,u,u,u
COC(=O)c1c(-c2ccc(C)cc2)csc1NC(=S)NC(=O)c1cc(OC)cc(OC)c1,18,-3%,u,0%,8.3µM*
CCN(CC)c1cc(C)c2cc(NC(=O)/C=C/c3cc(OC)c(OC)c(OC)c3)ccc2n1,-100*,-15%,x,x,x

# Screening data (PubChem)
